Reference: PubChem BioAssay
Unmarked numbers belong to inactive results. No rule for the calls is given here.

Biological target: Pantothenate synthetase (Mycobacterium tuberculosis (strain ATCC 25618 / H37Rv)) (UniProt P9WIL5)
Test: Coupled enzyme confirmation of inhibitors against recombinant Mtb PanC (AID 375);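 also: 0% = full reaction with vehicle and 100% = no enzyme background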
Settings: coupled enzyme assay; at 10 µM, active compounds read high

Pantothenate synthetase (Mycobacterium tuberculosis (strain ATCC 25618 / H37Rv)), sequence (P9WIL5 whole entry, looked up): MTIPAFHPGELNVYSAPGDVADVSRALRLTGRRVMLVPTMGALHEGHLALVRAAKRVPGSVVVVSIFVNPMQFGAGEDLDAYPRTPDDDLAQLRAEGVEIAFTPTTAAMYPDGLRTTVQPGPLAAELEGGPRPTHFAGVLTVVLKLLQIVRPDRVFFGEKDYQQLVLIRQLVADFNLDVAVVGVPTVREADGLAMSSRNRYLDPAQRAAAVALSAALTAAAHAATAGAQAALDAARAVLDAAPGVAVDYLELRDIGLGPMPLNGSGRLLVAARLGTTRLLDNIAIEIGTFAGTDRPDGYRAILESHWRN

Q: For `CCOC(=O)c1cc2c(=O)n3cccc(C)c3nc2n(Cc2ccco2)c1=NC(=O)c1cccnc1`, which inhibition is on record?
A: 0%

Q: How did the inhibition turn out when `CCOC(=O)C1=C(CC)Nc2ccccc2N=C1NC(=O)Cn1cnc2ccccc2c1=O` was run?
A: 0%

Q: How did the inhibition turn out when `c1ccc(CCc2nn3c(Cn4cnc5ccccc54)nnc3s2)cc1` was run?
A: 5%

Q: Which inhibition does the source give for `CCSc1nnc(NC(=O)C2CCCN(S(=O)(=O)c3cnc[nH]3)C2)s1` (stereo not given) here?
A: 7%

Q: `O=C(NCc1ccco1)c1cc2n(n1)C(C(F)(F)F)CC(c1ccc(F)cc1)N2` (stereo not given) was tested. Which inhibition did it give?
A: 9%

Q: With `CCC1c2ccc(C)n2CCN1C(=O)Nc1ccccc1OC` (stereo not given) as the compound, how does the inhibition read?
A: 9%

Q: For `COC(=O)c1sc(N)c(C(=O)OC)c1COC(=O)C1CC(=O)N(Cc2ccco2)C1` (stereo not given), which inhibition is on record?
A: 3%

Q: `Cc1ccc(C(O)c2nc3ccccc3n2C(C)C)cc1` (stereo not given) was tested. Which inhibition did it give?
A: 0%

Q: With `CC1=C(C(=O)OC(C)C)C(C2CC=CCC2)NC(=O)N1` (stereo not given) as the compound, how does the inhibition read?
A: 6%

Q: With `CCOC(=O)CNC(=O)c1c(C)nn(-c2ccccc2)c1Cl` as the compound, how does the inhibition read?
A: 0%

Q: For `O=C(CSc1nnc(Cn2nnc(-c3ccccc3)n2)n1-c1ccccc1)Nc1ccc(F)cc1`, which inhibition is on record?
A: 1%

Q: For `Cc1cccc(NS(=O)(=O)c2cc(C(=O)OCC(=O)Nc3cc(C)on3)ccc2C)c1`, which inhibition is on record?
A: 0%

Q: How did the inhibition turn out when `COC(=O)c1nnn(-c2ccccc2)c1N` was run?
A: 4%

Q: Which inhibition does the source give for `CC(=O)Nc1cc(N2C(=O)CCC2=O)ccc1Cl` here?
A: 0%

Q: `CSC1=C(C#N)C(c2ccc(Cl)cc2)C2=C(CC(C)(C)CC2=O)N1` (stereo not given) was tested. Which inhibition did it give?
A: 2%

Q: How did the inhibition turn out when `CCNc1nc(NCC)n2c(SCc3nc4ccccc4c(=O)[nH]3)nnc2n1` was run?
A: 1%

Q: For `O=C(CSc1nnc(-c2ccccc2)o1)N1CCc2ccccc2C1`, which inhibition is on record?
A: 0%

Q: With `CC(C)(C)c1cc(CCC(=O)N2CCNCC2)c(C(C)(C)C)cc1O` as the compound, how does the inhibition read?
A: 0%

Q: How did the inhibition turn out when `Cc1ccc(C)c(N2CCN(C(=O)CCCn3c(=S)[nH]c4cc5c(cc4c3=O)OCO5)CC2)c1` was run?
A: 0%

Q: `CCOC(=O)C(CC)n1nc(C)n2c(cc3sccc32)c1=O` (stereo not given) was tested. Which inhibition did it give?
A: 4%

Q: `CCOc1ccc(NCCC(=O)c2ccc3c(c2)OCO3)cc1` was tested. Which inhibition did it give?
A: 1%

Q: Which inhibition does the source give for `O=c1cnnc(NCc2ccccc2)[nH]1` here?
A: 0%

Q: With `CCN(CC)S(=O)(=O)N1CCC(C(=O)NC2CCCc3ccccc32)CC1` (stereo not given) as the compound, how does the inhibition read?
A: 0%

Q: With `Cc1cc(C(=O)NCCCN2CCN(C3CCCCC3)CC2)n(-c2ccccc2)n1` as the compound, how does the inhibition read?
A: 4%

Q: Which inhibition does the source give for `CCC(=O)Nc1ccc2nc(SCC(=O)N3CCCC3)sc2c1` here?
A: 0%

Q: For `COc1ccc(Cl)cc1-c1n[nH]c(=S)o1`, which inhibition is on record?
A: 0%

Q: With `O=C(Cc1c[nH]c2ccccc12)N1CCc2ccccc21` as the compound, how does the inhibition read?
A: 3%

Q: Which inhibition does the source give for `COc1ccc2nc(CC(C)(C)CC(=O)O)c[n+]([O-])c2c1` here?
A: 10%

Q: Which inhibition does the source give for `COc1ccc(S(=O)(=O)Nc2ccc3c(c2)OCO3)cc1Cl` here?
A: 5%

Q: `O=S(=O)(Cc1ccccc1)N1CCCCCC1` was tested. Which inhibition did it give?
A: 0%

Q: Which inhibition does the source give for `CCc1ccc2[nH]c(=O)c(C(c3nnnn3CC3CCCO3)N3CCCc4ccccc43)cc2c1` (stereo not given) here?
A: 0%

Q: For `CCc1ccccc1NC(=O)C(CC)Sc1nc2cc3c(cc2c(=O)n1Cc1ccco1)OCO3` (stereo not given), which inhibition is on record?
A: 0%

Q: How did the inhibition turn out when `Fc1c(F)c(F)c(CSc2nc3ccccc3[nH]2)c(F)c1F` was run?
A: 3%

Q: How did the inhibition turn out when `CCCCN(C)Cc1c(C)[nH]c2c(Cl)cccc2c1=O` was run?
A: 5%

Q: With `CC(C)(C)c1nnc(NC(=O)C2CCN(c3ncccn3)CC2)s1` as the compound, how does the inhibition read?
A: 1%

Q: How did the inhibition turn out when `CC1=C(C(=O)Nc2ccccc2C)C(c2ccc(C)o2)N2C(=O)CSC2=N1` (stereo not given) was run?
A: 0%

Q: With `COc1ccc(N2CCN(c3ccc(NC(=O)C4CCCCC4)cc3C#N)CC2)cc1` as the compound, how does the inhibition read?
A: 0%

Q: How did the inhibition turn out when `CCN(CC)S(=O)(=O)c1ccc(C(=O)N2CCN=C2SCc2cccnc2)cc1` was run?
A: 0%

Q: `Cc1cc(=O)c2n(Cc3ccccc3Cl)nc[n+]2[nH]1` was tested. Which inhibition did it give?
A: 5%

Q: For `CCOC(=O)N1CCN(c2cc3[nH]c(=S)[nH]c3cc2F)CC1`, which inhibition is on record?
A: 2%
